# Assay results taken from the supplement of paper PMC6607015.
# Where a name gives a salt, the structure may show the parent alone.
# What was measured:
# Details in all cases: compound concentration in added solution (µM; 5 µl added to 20 µl cells): 10; 18 h
# A431 [1] = assay: LBPA endosome anti-LBPA integrated intensity (sum per cell), Z-score; higher = more LBPA staining
# Procedure, shortened: (§1)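 Duplicate 384-well imaging plates were prepared with 5 µl of 10 µM compound solution per well, and 3,500 HeLa MZ or A431 cells in 20 µl were added on top. Following 18 h of incubation and fixation in 4% PFA, cells received 6C4 anti-LBPA antibody, filipin, propidium iodide and CellTracker green. Four images per well at 20× were segmented in MetaXpress to yield per-cell integrated LBPA or filipin intensity, whole-cell or within LBPA endosomes. These intensities are reported as Z-scores normalised in AcuityXpress.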
# HeLa MZ [2] = assay: as above
# Procedure, shortened: as §1
# A431 [3] = assay: whole-cell filipin (free cholesterol) integrated intensity, Z-score; higher = more cholesterol staining
# Procedure, shortened: as §1
# HeLa MZ [4] = assay: as above
# Procedure, shortened: as §1
# A431 [5] = assay: filipin (cholesterol) integrated intensity within LBPA endosomes, Z-score; higher = more cholesterol in LBPA endosomes
# Procedure, shortened: as §1
# HeLa MZ [6] = assay: as above
# Procedure, shortened: as §1
Structure (SMILES),LBPA endosome anti-LBPA integrated intensity (z-score) (A431 [1]),LBPA endosome anti-LBPA integrated intensity (z-score) (HeLa MZ [2]),whole-cell filipin (z-score) (A431 [3]),whole-cell filipin (z-score) (HeLa MZ [4]),filipin (z-score) (A431 [5]),filipin (z-score) (HeLa MZ [6])
OC(CCN1CCCC1)(c1ccccc1)C1CCCCC1 (centres undefined) [Procyclidine hydrochloride],-0.0883,0.3,0.506,0.736,0.0344,0.437
CC(=O)S[C@@H]1CC2=CC(=O)CC[C@]2(C)[C@H]2CC[C@@]3(C)[C@@H](CC[C@@]34CCC(=O)O4)[C@H]12 [Spironolactone],-0.583,-0.535,-0.744,-0.849,-0.526,-0.689
CS(=O)(=O)c1ccc(C2=C(c3ccccc3)C(=O)OC2)cc1 [Rofecoxib],-0.672,-1.7,-1.07,-0.451,-0.59,-0.599
CNC(=O)c1c(I)c(C(=O)NCC(=O)Nc2c(I)c(C(=O)O)c(I)c(C(=O)NCCO)c2I)c(I)c(N(C)C(C)=O)c1I [Ioxaglic acid],-0.421,-0.394,-0.282,-0.455,-0.384,-0.571
CC(=O)NCCCS(=O)(=O)O [Acamprosate calcium],-0.335,0.472,-0.555,-0.465,-0.407,-0.547
"C[C@](N)(Cc1ccc(O)c(O)c1)C(=O)O [Methyldopa (L,-)]",-0.446,-0.811,-0.449,0.0391,-0.366,-0.319
CCCOc1cc(N)ccc1C(=O)OCCN(CC)CC [Propoxycaine hydrochloride],0.303,1.24,0.398,0.62,-0.0905,0.287
c1ccc(CN(CC2=NCCN2)c2ccccc2)cc1 [Antazoline hydrochloride],-0.107,0.686,-0.0849,0.249,-0.0343,0.301
C#C[C@]1(O)CC[C@H]2[C@@H]3CCC4=CCCC[C@@H]4[C@H]3CC[C@@]21C [Lynestrenol],-0.602,-1.13,-1.14,-0.677,-0.563,-0.697
Clc1cnccn1 [2-Chloropyrazine],-0.346,-0.401,0.139,-0.365,-0.401,-0.492
NS(=O)(=O)c1cc(C(=O)O)cc(N2CCCC2)c1Oc1ccccc1 [Piretanide],-0.606,-1.16,-0.2,0.517,-0.411,-0.576
CN1CCC(=C2c3ccccc3CC(=O)c3sccc32)CC1 [Ketotifen fumarate],0.0746,0.508,0.273,-0.159,0.289,0.175
Cc1cnc(C(=O)O)c[n+]1[O-] [Acipimox],-0.468,-0.426,-0.532,-0.464,-0.503,-0.519
CC(=O)[C@H]1CC[C@H]2[C@@H]3CC=C4C[C@@H](O)CC[C@]4(C)[C@H]3CC[C@]12C [Pregnenolone],2.84,2.65,1.33,1.33,2.1,1.2
Cc1nccn1CC1CCc2c(c3ccccc3n2C)C1=O (centres undefined) [Ondansetron Hydrochloride],0.526,1.23,-0.22,0.362,-0.149,0.186
CN1CCCN=C1/C=C/c1cccc(O)c1 [Oxantel pamoate],-0.563,-0.852,-0.857,-0.729,-0.5,-0.659
CC(=O)OCC(=O)[C@@]12OC(C)(C)O[C@@H]1C[C@H]1[C@@H]3C[C@H](F)C4=CC(=O)C=C[C@]4(C)[C@@]3(F)[C@@H](O)C[C@@]12C [Fluocinonide],-0.115,-0.842,-0.144,-0.284,-0.311,-0.49
CCN(CC)C(=O)Nc1ccc(OCC(O)CNC(C)(C)C)c(C(C)=O)c1 (centres undefined) [Celiprolol HCl],0.0633,0.456,-0.229,-0.152,-0.388,-0.405
COc1ccc(/C=C/C(=O)Nc2ccccc2C(=O)O)cc1OC [Tranilast],-0.353,-0.361,-0.609,-0.648,-0.443,-0.608
